Measured values as given in the supplement of paper PMC12632987.
Over roughly 4,500 sequences, “median log2 fold change of GCK-ALFA target abundance (FLAG IP / Myc IP barcode read proportion)” has its median near 0.078; the lowest 2% begin near -0.6. The sample as a whole holds a higher share of the lowest values than the screen did.

B1: GBRAP_78_6619 (protein)
chain: ETKEKIIELLDRARDRMREIARREPEVRDLANEAAVLVGTAILMVDTGEESKEEIIEELEEALKVAKELLERLEGRDEESVKLAKEAIEDLKKAIELVKK
B2: GBRAP_160_4698 (protein)
chain: TATAEKLKAFVKEEFEKAKEEIEGESREQRAVILAGTGGEILMELVEDPNATDELEDEVLAIFDDAVATLLANPNLTLEETKALIDEVEAKVLAAIDKHL
B3: GBRAP_166_4925 (protein)
chain: MIEEKVEEARKRLEEVIREGRADPSLTDGQITAAMAYEVAEMLKDIEDEEEKLAVVEEGLRLAKEEGLDPRRLATLTASLYGFSDEERERIDEITEKILA
B4: GBRAP_53_6398 (protein)
chain: AAAAIAAGLAELEALIAEVEADPTLDAADVAARAGALLKALAAAGAPEAELTALARRLAAAVAARGLGVEVSTALAATAAAAGREAVAAVFTEAAVEDLE
B5: GBRAP_128_3157 (protein)
chain: STEEVREETRRLLEEIRESDEEEAREIARELFALILTLSDEEAEAAVEVILELLPELSKEKLEILADVAREMRPEADPFKAELLAEVEVEALNEALELEE
B6: GBRAP_45_5811 (protein)
chain: SEELKETREKLEELLKKAKELAEKLKEEDPEKFTPLLELLEEAEKLLKEEPESLEAWERIEELLEEALKLALDSKKASAELLETLLEAANLALEAKELLE
B7: GBRAP_52_5842 (protein)
chain: MEEEARRLAEELVALAEAGREEELDALIEEIVETLSEEEVMLVLEELARLAAEADPETAEVIFDVADRLADAALAAGFDEMEMSLGLALVGAAVYKALQR
B8: GBRAP_184_5031 (protein)
chain: SVIERTIKADNLEELEAKLEKLKEEVKGSKADLIVTLDIKNPTEEMIKTALKRLGEMKKNGDVSSVTVGFARLLSEELIDVALKTADEEGVKVVLPISEE
B9: GBRAP_52_6157 (protein)
chain: MEARAEAYANALIAAVKAGDEAAIRALMEEIAATLSEEEIELMMAIVAEKVAGLTPEEQERAVEAALELEDILIAAGHDENIASYNTARVAGAAYDALQA
B10: GBRAP_52_6039 (protein)
chain: MEEEMRRKAEEIVELVKAGRRAEAEARIRELVATWSEEELELLGEELARLAREAEPEDLDAVMEAALMLADALEAAGYDPAFADDLLARVAAAAVENLQR
B11: GBRAP_14_3840 (protein)
chain: REEVRRLLLEAVERAVEEVRKFAPEEARERVEALREVLRRAVDEGLETGDLEEAERRLVEVAEAAVRELFADLPPEERGALVAVAVDELVEGFEELEERL
B12: GBRAP_80_6763 (protein)
chain: MMEELEEALEELSELLPELAEELRATVEALLELGVPVEDLLRLLKALVELAKLDKEKAEAILREFIAEVNEAIARGDLEEARALVIDAESDALLEVEELE
B13: GBRAP_125_3054 (protein)
chain: NLEEAIEALAELGKILGLSEEEVEELRKLAEKYGVKGTLYALLLAEGEEELAELVAKLTEEEVIEVLKRLLEYIKSHPNITKEEALEKLKELAEEALAKK
B14: GBRAP_117_2592 (protein)
chain: SATREAARAKIRATVAEVEALFKELAGLSPEEQAEALAAMRERVKAVLREVIEELGEEEAEELLDEALLDTDAETYFFLESVREDTLEELEEEEEEEERE
B15: GBRAP_52_6014 (protein)
chain: MRERLRAFVDEVLALVRAGKEEEARALIEELVASLNEEEIELLIDVLAERAAAARPEDQEAVWRLAEMLAEALEEAGVDEALADDLLARVAAALYAAEQA
B16: GBRAP_83_6975 (protein)
chain: AEEIVVAAPADRVEEAVEIAIDLAKEEGKKVTLEILTTPEQRERVLEAVERLLKEVPNIEIVVVLRGATKEEAEELEKELKEIAKELGVNADIEVLIEEP
B17: GBRAP_26_5452 (protein)
chain: MEEKLEALRDRLVELADELLDPETAALLKVEVDNIVALAELELEEANGDLEKELAVVEEMLEDLEEALDDLEVPEEVKEKLLEAAREAAEEIKEYLKKKS
B18: GBRAP_26_5451 (protein)
chain: MEELLERFRERLERAADELLDPETAALLKVAVDDIIALAELELEEANGDLEKELEIVEEMLEDLEEELEDLEVPEEVREKLLEIAREEAEEIKKALKEER
B19: GBRAP_52_5986 (protein)
chain: MKEEAKKIAEELVKLMLEGKEEEAEKLMKEIAENKSQEFILMVMEELAKMAKTATPEEVDAIVDTALMLGDIALEAGFDEAEIDDAEARVAAAAVENLKK
B20: GBRAP_64_6489 (protein)
chain: MEEIEESLEELLKLVEELLEAVKDLSEELQKKVEEVKRLVEEAKTASLEERLDLTVEAAKLLNEILKNPELTEEQKELAGLALDKASELAWLLFEAEEEE
B21: GBRAP_11_2748 (protein)
chain: KKEKLKEIAKAAEELAALLDKLIAEGVDNAELQAAAEKALKELAELVEKYGDESLKKLVAIIQEEFAQAKADPATAEAHWRNALAAARVLAGQVLLEIEE
B22: GBRAP_160_4544 (protein)
chain: KEKVEEAIKDIDERAAFVKSLVGKVSTEELINFFDVEVGSFIMELEELGLLTDELGEEIDKIADETKATLKANPNASDEEKKALIDEAAEKIKEAILKHS
B23: GBRAP_26_5425 (protein)
chain: LDEAVERAIERISAAAAELLDPETAAAVRAVVTDELLEAEEEIEEEDLSEEEVEELLEEVLEEIEEDLEELGVPAEKRARLVAVAEEELEEVLEEWKEER
B24: GBRAP_78_6625 (protein)
chain: EIKKLLEKALKKVEEAAKLATKIPSEEGIEILDHLIDAFEYIEEAIEEGGDLEKLEKALKHLEEALKEIEKLNNPELEELKKLVKEAIKLLKKAIELKKK
B25: GBRAP_39_5692 (protein)
chain: EEEEEDEDVVSYLQALAAGRLYETGKSLEEAYKEAKKILEEEAKRHPELKELLEELIKLADEKGEEAKEVLIGIAVLIEEGTPLEEIKEHIEKAINYFKK
B26: GBRAP_11_2756 (protein)
chain: KKEKLKEMAELAEKAAELVKKLLEEGVDNEELQEELEKVLKELKKLVKEYGDEADKKLVEIAEELWKKAKEDEENKEQYYKELLATLRVLSGDFLLEYEE
B27: GBRAP_160_4385 (protein)
chain: AAALAALAKEIEALRKEFEEEAKDLNTEETRTLAIGVLAEVAALAWENEAISEETKDKIFAIIDEAIEELKANKDAPPEEIVAITTEAFDKIIALVKAEA
B28: GBRAP_160_4108 (protein)
chain: SAGAEAILADFREVFAEVLELWDEVSPEELVAYYEVETGSVIMDAMENYGLSDETADRLLDIRDEAAARLLAHGNVSREEVERILAEALARIEAAVAAAA
B29: GBRAP_9_7157 (protein)
chain: MEELIEKVEEVIEDMLEEIKEVVPEEVKPAVEKRREEVKKRLEELGEDENATEEEIIEEAERLVRETLEEMKKLVDPETAKIVEAIALTAELEIEEIGEE

target: GABARAP, O95166; assay: median log2 fold change of GCK-ALFA target abundance (FLAG IP / Myc IP barcode read proportion) (log2 ratio); each designed protein is fused to an ALFA-tag nanobody in HEK293 cells to bring the named protein to FLAG-tagged glucokinase (GCK); Myc marks an untargeted standard; higher = target protein stabilised (more abundant); conditions: target protein: 3xFLAG-MCP-GCK-ALFA reporter; HEK293 landing pad (RPLP)
Sequence (O95166 whole entry, the tested form may be a part): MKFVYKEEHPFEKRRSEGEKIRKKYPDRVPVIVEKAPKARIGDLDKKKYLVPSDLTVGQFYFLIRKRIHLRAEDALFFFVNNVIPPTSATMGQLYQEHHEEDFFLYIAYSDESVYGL
Procedure, shortened: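 An ALFA-nanobody-fused binder library was recombined into HEK293 landing-pad cells and induced with 2 μg mL^−1 doxycycline. Cells were transfected with a plasmid expressing a FLAG-tagged target and a Myc-tagged standard. After 48 h, lysates underwent anti-FLAG and anti-Myc immunoprecipitation, and circular RNA barcodes were reverse transcribed, amplified and sequenced. Target abundance is the per-binder median log2 ratio of FLAG to Myc barcode read proportions. Barcodes needed ≥10^−7 proportion in both replicates, binders ≥3 barcodes per replicate, and a 10^−6 pseudocount was added; the two replicates were pooled.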

Binder	median log2 fold change
B1	0.338
B2	-0.69
B3	0.302
B4	0.254
B5	0.00897
B6	0.129
B7	-0.837
B8	0.0419
B9	-0.262
B10	-0.911
B11	0.0661
B12	0.0537
B13	-1.42
B14	0.191
B15	-0.157
B16	0.0242
B17	-0.454
B18	-1.2
B19	-0.152
B20	0.0238
B21	0.194
B22	0.0163
B23	-0.608
B24	0.283
B25	0.284
B26	0.0874
B27	-0.171
B28	-0.764
B29	-0.11
